Activity calls are given as the source filed them. The calls were made as follows: active = hit-call score of the fitted dose curve at least 0.9, where 1 is the maximum; inactive = score below 0.9.
Test: BSK_SAg_Proliferation: Cell Proliferation Assessment in the BioMAP Diversity Plus: SAg Assay (AID 2283095);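 also: relative cell number as total protein by SRB absorbance in sub-confluent culture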
Details: primary human HUVEC with PBMC
Outline: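 Human umbilical vein endothelial cells co-cultured with peripheral blood mononuclear cells; total protein measured by sulforhodamine B staining (0.1% SRB after 10% TCA fixation), absorbance at 560 nm, at 96 h. Bidirectional fit against DMSO baseline.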

AC50, active:
CCCCCCCCCCCCCCCO 29.5 µM
O=c1n(CC2CO2)c(=O)n(CC2CO2)c(=O)n1CC1CO1 (configuration not stated) 10.6 µM
Clc1nc(Cl)c(Cl)c(Cl)c1Cl 23.3 µM
CC/C(=C\C(=N/O)C(N)=O)C(C)[N+](=O)[O-] (configuration not stated) 20 µM

outcome, inactive:
CC(=O)OC[C@H]1O[C@@](COC(C)=O)(O[C@H]2O[C@H](COC(C)=O)[C@@H](OC(C)=O)[C@H](OC(C)=O)[C@H]2OC(C)=O)[C@@H](OC(C)=O)[C@@H]1OC(C)=O
CCn1nc(Cc2ccccc2)cc1C1CCN(C[C@H]2C[C@H](N(C)[C@@H](C(=O)O)C(C)C)C[C@@H]2c2cccc(F)c2)CC1
CC1(C)C(=O)N(Br)C(=O)N1Br
CCCCC(CC)COC(=O)CCCCCCCCC(=O)OCC(CC)CCCC (configuration not stated)
CCCCCCCCCCCCc1ccccc1
COC(=O)c1ccccc1O
Cc1ccc(O)cc1
CC(C)CCO
CC(C)=CCC/C(C)=C/CO
CC(C)CCCCCCOC(=O)c1ccc(C(=O)OCCCCCCC(C)C)c(C(=O)OCCCCCCC(C)C)c1
C1=CCCC=CCCC=CCC1
CC[C@H]1OC(=O)[C@H](C)[C@@H](O[C@H]2C[C@@](C)(OC)[C@@H](O)[C@H](C)O2)[C@H](C)[C@@H](O[C@@H]2O[C@H](C)C[C@H](N(C)C)[C@H]2O)[C@](C)(O)C[C@@H](C)C(=O)[C@H](C)[C@@H](O)[C@]1(C)O
O=C(O)CCN(C1(C(=O)NO)CCCC1)S(=O)(=O)c1ccc(Oc2ccc(F)cc2)cc1
